From PubChem BioAssay
ELG1 genotoxic = qHTS screen for small molecules that induce genotoxicity in human embryonic kidney (HEK293T) cells expressing luciferase-tagged ELG1; actives 1.3% (n = 330,000); Potency, µM (series often up to 46 µM), usual class: activators; HEK293T ELG1-luciferase reporter, luminescence, 16 h; also: nearly all actives have a fitted effect of over 60% in size
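Cells (2,000/well) expressing the ELG1-luciferase fusion are dosed by pin tool and kept 16 hr at 37 °C, 5% CO2. Signal comes from ONE-Glo luciferase reagent after 30 min at room temperature.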
Rab9 prom act = qHTS Assay for Rab9 Promoter Activators; Huh7 Rab9 promoter-luciferase reporter, luminescence, 24 h; Potency, µM (doses to about 9.22 µM), usual class: activators; actives 2.8% (n = 320,000); AID 485297, 2010; also: nearly all actives have a fitted effect of over 60% in size
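Using Huh7 cells stably transfected with Rab9 promoter–luciferase, compounds were incubated 24 h at 37 °C, 5% CO2; luciferase luminescence was read 10 min after reagent addition.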
NPC1 promoter act = qHTS Assay for NPC1 Promoter Activators; Potency, µM (titrated, usually from 9.22 µM), actives largely listed as activators; actives 2.4% (n = 320,000); Huh7 NPC1 promoter luciferase reporter, 24 h; AID 485313, 2010; also: nearly all actives have a fitted effect of over 60% in size
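Luciferase expression driven by the NPC1 promoter was measured in stably transfected Huh7 cells after a 24 h compound incubation, using a luciferase reagent and a luminescence read.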
ELG1 repair inh = qHTS screen for small molecules that inhibit ELG1-dependent DNA repair in human embryonic kidney (HEK293T) cells expressing luciferase-tagged ELG1; HEK293T ELG1-luciferase reporter, luminescence, 16 h; DNA damage induced by 5-fluorouridine; actives 2.3% (n = 330,000); Potency, µM (series often up to 46.1 µM), hits mostly inhibitors; AID 504467, 2011; also: nearly all actives have a fitted effect of over 55% in size
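Cells (2,000 per well) received 5-fluorouridine plus test compound or DMSO and were incubated 16 hr at 37 °C, 5% CO2. Luciferase activity was read by luminescence 30 min after ONE-Glo addition; signal suppression marked inhibition of damage-induced ELG1 function.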
SMN2 splice enh = qHTS Assay for Enhancers of SMN2 Splice Variant Expression; AID 1458, 2008; actives 2.8% (n = 210,000); HEK293 SMN2-luciferase splicing reporter, luminescence, 30-36 h; Potency, µM (titrated, usually from 46.1 µM), hits mostly activators; also: nearly all actives have a fitted effect of over 55% in size
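qHTS luciferase splicing reporter: luminescence rises when SMN2 exon 7 is included in transfected HEK293 cells. Compound exposure lasted 30-36 h at 37C, with 4.5 mM final sodium butyrate as control, followed by a ONE-Glo read.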
FLuc counter = qHTS profiling assay for firefly luciferase inhibitor/activator using purifed enzyme and Km concentrations of substrates (counterscreen for miR-21 project) | Luciferin 4-monooxygenase (Photinus pyralis), P08659 | purified FLuc, Km substrates, luminescence inhibition | Potency, µM (titrated, usually from 57.5 µM), usual class: inhibitors | actives 6.9% (n = 360,000) | AID 588342, 2011; also: nearly all actives have a fitted effect of over 55% in size
Target sequence (P08659 whole entry, looked up): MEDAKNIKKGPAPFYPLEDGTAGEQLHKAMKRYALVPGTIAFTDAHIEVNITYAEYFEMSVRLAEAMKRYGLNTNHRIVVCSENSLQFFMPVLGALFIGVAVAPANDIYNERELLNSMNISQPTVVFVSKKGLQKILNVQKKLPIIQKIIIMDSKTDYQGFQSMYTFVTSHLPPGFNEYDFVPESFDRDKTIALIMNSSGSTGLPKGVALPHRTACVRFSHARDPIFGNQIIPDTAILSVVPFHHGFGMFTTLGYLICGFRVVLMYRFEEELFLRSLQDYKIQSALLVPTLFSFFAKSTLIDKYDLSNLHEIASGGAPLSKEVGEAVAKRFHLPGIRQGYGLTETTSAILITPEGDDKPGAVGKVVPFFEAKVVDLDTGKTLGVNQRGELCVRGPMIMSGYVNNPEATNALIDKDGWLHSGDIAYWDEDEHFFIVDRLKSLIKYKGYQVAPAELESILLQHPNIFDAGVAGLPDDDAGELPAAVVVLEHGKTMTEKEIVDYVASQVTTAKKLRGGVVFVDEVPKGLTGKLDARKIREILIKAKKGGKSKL
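Purified P. pyralis luciferase, 10 nM final, with Km-level 10 uM D-luciferin and 10 uM ATP in 50 mM Tris acetate pH 7.5, 10 mM Mg acetate, 0.01% Tween-20, 0.05% BSA; 6-point qHTS titration about 60 µM downward; luminescence read.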
A number is an active result; . = inactive; ? = inconclusive; / = not tested or not shown. Hits are enriched below; roughly 9.3% of the tested compounds scored in any of these assays. Calls follow the shape of the dose curve; as a rule, active = well fitted curve in the direction sought with a large enough effect; inconclusive = small, poorly fitted or top-dose-only effect, or another doubt; inactive = no such curve, though single readings can be large; an effect the other way counts as inactive or inconclusive.

SMILES | ELG1 genotoxic | Rab9 prom act | NPC1 promoter act | ELG1 repair inh | SMN2 splice enh | FLuc counter
CCOC(=O)c1[nH]c2ccc(F)cc2c1NC(=O)CN1CCN(C/C=C/c2ccccc2)CC1 | . | . | . | ? | . | .
CNc1ccccc(-c2ccc3cc4c(cc3n2)OCO4)c1=O | ? | ? | ? | ? | / | 3.38µM
O=C(O)/C=C/c1ccc(S(=O)(=O)Nc2ccccc2C(=O)Nc2ccc(F)cc2)cc1 | . | . | . | . | / | 12µM
Cn1cc(S(=O)(=O)N2CCCC(C(=O)O)C2)cn1 (centres undefined) | . | . | . | . | . | .
c1ccc(-c2c3ccccc3nc3[nH]c4ccccc4c23)cc1 | . | . | . | . | . | .
Cc1cc(C)n(-c2cc(N3CCN(S(=O)(=O)c4ccc5ccccc5c4)CC3)ccc2[N+](=O)[O-])n1 | . | . | . | . | . | .
Cc1ccc(S(=O)(=O)N2CCN(C(C)C(=O)N3CCCc4ccccc43)CC2)cc1 (centres undefined) | . | . | . | . | . | .
Cc1ccc2[nH]c3c(c2c1)CCCC3NC(=O)CCl (centres undefined) | . | . | . | 18µM | / | .
COc1cccc(OC)c1C(=O)Nc1ccc2c(c1)N(C(C)=O)CCC2 | / | / | / | / | / | .
CC1CCN(c2nc3c(c(=O)n(C)c(=O)n3C)n2Cc2ccccc2)CC1 | . | . | . | . | . | .
COc1ccc(C(=O)Nn2c(SCC(=O)N3CCC(C)CC3)nc3ccccc3c2=O)cc1 | ? | / | 0.4µM | ? | . | 0.67µM
O=C(O)c1ccc(NC(=O)c2ccc3c(c2)C(=O)N(c2ccccc2)C3=O)cc1 | . | . | . | . | / | 15µM
C#CCOC(=O)Nc1cccn(Cc2c(Cl)cccc2Cl)c1=O | . | . | . | . | . | 17µM
COc1cc(/C=C(\C#N)C(=O)N2CCCCC2)ccc1O | . | . | . | ? | / | .
COc1cc(OC)cc(-n2nc(C(=O)N3CC(C)CC(C)C3)c3ccccc3c2=O)c1 (centres undefined) | . | . | . | 20.6µM | . | .
CC1CCCCC1NC(=O)CSc1nncs1 (centres undefined) | . | . | . | . | . | .
C=CC(=O)Nc1cccc(Oc2ncnc3[nH]cc(-c4cnc5ccccc5c4)c23)c1 | . | / | / | 7.3µM | / | /
O=c1c2cc(Br)ccc2nc(-c2ccc([N+](=O)[O-])cc2)n1O | . | . | . | ? | . | ?
CC(=O)Nc1ccc(C(=O)N/N=C/c2ccccc2OC(=O)c2ccc(Cl)cc2)cc1 | . | . | . | ? | . | ?
Cc1ccc(Oc2ncc(-c3ccc(Cl)cc3)cn2)cc1 | . | . | . | . | . | .
O=C(NCCc1ccccc1)c1cnc2n(c1=O)CCS2 | ? | 2.2µM | ? | ? | ? | ?
NC(=O)C1CC(=O)N(c2ccc(OCC(=O)Nc3cccc(C(F)(F)F)c3)cc2)C1 (centres undefined) | . | . | . | . | . | .
COCCn1c(-c2cccs2)csc1=Nc1cccnc1 | . | . | . | ? | . | .
COc1ccc(CCNC(=O)c2nnn(CC(=O)Nc3c(C)cc(C)cc3C)c2N)cc1OC | . | . | . | . | / | .
COc1ccc(CC(=O)O/N=C(\N)c2ccc(C)cc2)cc1 | . | ? | ? | ? | / | 16.9µM
SMILES | ELG1 genotoxic | Rab9 prom act | NPC1 promoter act | ELG1 repair inh | SMN2 splice enh | FLuc counter
COC(=O)C(Cc1ccc(OC(=O)c2ccccc2C)cc1)N1Cc2ccccc2C1=O (centres undefined) | . | ? | ? | . | ? | .
N#Cc1ccccc1NC(=O)c1ccc(-c2ccccc2Cl)o1 | ? | ? | 4µM | ? | ? | ?
C=C(C)CNC(=O)c1ccc2nc(Cc3ccc(OC)cc3)oc2c1 | ? | 2.82µM | 2.24µM | ? | / | 10.7µM
COc1ccc(/C=C/C(=O)c2ccc(Cl)cc2)c(OC)c1 | ? | . | . | ? | . | 2.1µM
Cc1ccc(C(=O)Nc2ccsc2C(=O)O)cc1 | 23µM | 0.45µM | 0.71µM | ? | / | 2.7µM
CCN(CC)CCCN1C(=O)C(O)=C(C(=O)c2ccco2)C1c1ccc(OC(C)C)cc1 (centres undefined) | . | . | . | . | / | .
Cc1ccc(NC(=O)c2cn(-c3cccc(C)n3)cn2)cc1 | ? | 3.5µM | 2.8µM | ? | ? | ?
Cc1ccc(S(=O)(=O)Nc2cccc(-n3cnnn3)c2)cc1 | . | . | . | . | / | .
Cc1ccc(S(=O)(=O)N2CCCc3cc(NC(=O)c4ccc(Cl)cc4)ccc32)cc1 | / | / | / | / | / | .
c1ccc(Cn2c(-c3ccco3)nc3nc4ccccc4nc32)cc1 | ? | 3.2µM | 3.5µM | ? | 16µM | 2.7µM
CCNC(=O)/C(C#N)=C/c1c(N2CCN(c3cccc(Cl)c3)CC2)nc2c(C)cccn2c1=O | . | . | . | . | / | .
CC[C@H](CO)Nc1nc(Nc2cccc(Cl)c2)c2ncn(C(C)C)c2n1 | . | . | . | 7.3µM | / | .
COc1ccccc1C(=O)Nc1nnc(-c2ccccc2)s1 | ? | . | ? | ? | / | 13µM
O=C(c1cccn2c(=O)c3cc(Br)ccc3nc12)N1CCN(c2ccccn2)CC1 | . | . | . | . | . | .
C/C(=N/NC(=O)c1ccc(Br)o1)c1cccs1 | 9.2µM | 4µM | 2.5µM | ? | / | 17µM
